# Inconclusive results are not listed. Calls of active or inactive are those of the source. How the source made its calls: active means hit-call score of the fitted dose curve at least 0.9, where 1 is the maximum; inconclusive means response in the unintended direction; inactive means score below 0.9.
# Target: Retinoic acid receptor RXR-alpha (Homo sapiens) (UniProt P19793)
# Test: ATG_RXRa_TRANS: Attagene TRANS-FACTORIAL HepG2 Assay for human Retinoid X Receptor alpha (RXRa) (AID 2283012)
# Summary of the method: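 HepG2 cells transiently transfected with multiplexed GAL4-UAS reporter units and chimeric NR-GAL4 fusions, dosed 24 h. Reporter mRNA measured by RT-PCR, FAM labelling, HpaI digestion and capillary electrophoresis; gain-of-signal fitted relative to DMSO baseline.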
# Sequence of Retinoic acid receptor RXR-alpha (Homo sapiens) (P19793 whole entry, looked up): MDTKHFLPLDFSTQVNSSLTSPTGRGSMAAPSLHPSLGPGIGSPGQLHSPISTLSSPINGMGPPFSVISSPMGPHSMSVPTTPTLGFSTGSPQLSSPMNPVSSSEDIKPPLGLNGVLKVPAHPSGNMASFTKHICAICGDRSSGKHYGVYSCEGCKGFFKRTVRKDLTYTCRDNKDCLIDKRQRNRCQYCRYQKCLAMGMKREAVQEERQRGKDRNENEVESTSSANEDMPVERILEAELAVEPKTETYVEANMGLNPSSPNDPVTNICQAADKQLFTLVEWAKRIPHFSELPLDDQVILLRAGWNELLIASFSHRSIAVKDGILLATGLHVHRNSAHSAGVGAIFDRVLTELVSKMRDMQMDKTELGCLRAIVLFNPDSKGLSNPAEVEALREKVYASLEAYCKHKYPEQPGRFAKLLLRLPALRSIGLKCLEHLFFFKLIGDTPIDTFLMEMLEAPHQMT
row,Structure (SMILES),outcome
1,CC(C)(C)C(=O)C1C(=O)c2ccccc2C1=O,inactive
2,F[Si-2](F)(F)(F)(F)F,inactive
3,OCC(O)CC(F)(F)C(F)(F)C(F)(F)C(F)(F)C(F)(F)C(F)(F)C(F)(F)C(F)(F)F (stereo not given),inactive
4,Nc1cccnc1N,inactive
5,CCN=c1cc2oc3cc(NCC)c(C)cc3c(-c3ccccc3C(=O)OCC)c-2cc1C,inactive
6,C=CC(=O)OCC(F)(F)C(F)(F)C(F)(F)C(F)(F)C(F)(F)C(F)(F)C(F)(F)C(F)F,inactive
7,CCC(C)CO (stereo not given),inactive
8,NS(=O)(=O)C(F)(F)C(F)(F)C(F)(F)C(F)(F)C(F)(F)C(F)(F)F,inactive
9,C=C(C)CCCC,inactive
10,CCCCOC(=O)[C@H](C)O,inactive
11,NC(=O)C(F)(F)C(F)(F)C(F)(F)C(F)F,inactive
12,CN1CN(C)CN(C)C1,inactive
13,O=S(=O)(OCC(F)(F)F)C(F)(F)C(F)(F)C(F)(F)C(F)(F)F,inactive
14,C[C@]12CC[C@H]3C(=CCc4cc(O)ccc43)[C@@H]1CCC2=O,inactive
15,CSc1ccc(O)cc1C,inactive
16,CCCCCCCC/C=C\CCCCCCCC(=O)N(C)CC(=O)O,inactive
17,CO[Si](C)(CCC(F)(F)C(F)(F)C(F)(F)C(F)(F)C(F)(F)C(F)(F)F)OC,inactive
18,NCC(F)(F)C(F)(F)C(F)(F)C(F)(F)C(F)(F)C(F)(F)F,inactive
19,CC(O)C#CC(C)O (stereo not given),inactive
20,CCCCC(CC)COC(=O)c1ccc(N(C)C)cc1 (stereo not given),inactive
21,CCCC(=O)OCC(COC(=O)CCC)OC(=O)CCC,inactive
22,CNS(=O)(=O)C(F)(F)C(F)(F)C(F)(F)C(F)(F)C(F)(F)C(F)(F)C(F)(F)C(F)(F)F,inactive
23,Cc1ccc(O)cn1,inactive
24,Cc1ccc(O)c(-n2nc3ccccc3n2)c1,inactive
25,CCCCCCCCn1sc(Cl)c(Cl)c1=O,inactive
26,CO[Si](CCCOCC1CO1)(OC)OC (stereo not given),inactive
27,COCCOCCC[Si](C)(O[Si](C)(C)C)O[Si](C)(C)C,inactive
28,O=C(O)CCC(F)(F)C(F)(F)C(F)(F)F,inactive
29,C[Si](C)O[Si](C)C,inactive

# Target: human Retinoid X Receptor beta (RXRb), RXRB (gene 6257) (UniProt P28702)
# Sequence (P28702 whole entry, looked up): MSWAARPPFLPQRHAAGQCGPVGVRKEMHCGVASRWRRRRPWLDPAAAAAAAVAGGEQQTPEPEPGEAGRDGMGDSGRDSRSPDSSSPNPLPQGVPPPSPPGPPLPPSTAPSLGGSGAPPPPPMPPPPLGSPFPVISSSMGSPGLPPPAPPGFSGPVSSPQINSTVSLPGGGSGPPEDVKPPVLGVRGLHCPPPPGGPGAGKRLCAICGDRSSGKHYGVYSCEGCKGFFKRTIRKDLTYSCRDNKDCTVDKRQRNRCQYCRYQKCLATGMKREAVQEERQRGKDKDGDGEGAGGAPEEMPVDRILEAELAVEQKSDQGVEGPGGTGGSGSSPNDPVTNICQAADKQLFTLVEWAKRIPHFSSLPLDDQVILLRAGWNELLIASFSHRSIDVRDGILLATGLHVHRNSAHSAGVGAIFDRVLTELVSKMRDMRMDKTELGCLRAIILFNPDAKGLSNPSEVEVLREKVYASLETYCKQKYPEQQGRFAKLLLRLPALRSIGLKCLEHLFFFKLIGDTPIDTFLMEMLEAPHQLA
# Test: ATG_RXRb_TRANS: Attagene TRANS-FACTORIAL HepG2 Assay for human Retinoid X Receptor beta (RXRb) (AID 2283013)
# Summary of the method: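 HepG2 cells transiently transfected with multiplexed reporter units driven by GAL4-UAS and exogenous chimeric NR-Gal4 proteins; treated 24 h. Reporter mRNA measured by RT-PCR, 6-FAM labelling and capillary electrophoresis; gain-of-signal fitted versus DMSO baseline.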
Structure (SMILES),outcome,AC50
CC(C)(C)C(=O)C1C(=O)c2ccccc2C1=O,inactive,–
F[Si-2](F)(F)(F)(F)F,inactive,–
Nc1cccnc1N,inactive,–
CCN=c1cc2oc3cc(NCC)c(C)cc3c(-c3ccccc3C(=O)OCC)c-2cc1C,inactive,–
C=CC(=O)OCC(F)(F)C(F)(F)C(F)(F)C(F)(F)C(F)(F)C(F)(F)C(F)(F)C(F)F,inactive,–
C=C(C)CCCC,inactive,–
NC(=O)C(F)(F)C(F)(F)C(F)(F)C(F)F,inactive,–
O=S(=O)(OCC(F)(F)F)C(F)(F)C(F)(F)C(F)(F)C(F)(F)F,inactive,–
CSc1ccc(O)cc1C,inactive,–
CCCCCCCC/C=C\CCCCCCCC(=O)N(C)CC(=O)O,inactive,–
C#CC(O)CCC (stereo not given),inactive,–
CO[Si](C)(CCC(F)(F)C(F)(F)C(F)(F)C(F)(F)C(F)(F)C(F)(F)F)OC,inactive,–
NCC(F)(F)C(F)(F)C(F)(F)C(F)(F)C(F)(F)C(F)(F)F,inactive,–
CCCCCCCCCCCCCCCCC,inactive,–
CC(O)C#CC(C)O (stereo not given),inactive,–
CNS(=O)(=O)C(F)(F)C(F)(F)C(F)(F)C(F)(F)C(F)(F)C(F)(F)C(F)(F)C(F)(F)F,inactive,–
Cc1ccc(O)c(-n2nc3ccccc3n2)c1,–,20.4 µM (active)
CO[Si](CCCOCC1CO1)(OC)OC (stereo not given),inactive,–
CCN(CC)c1ccc(C=O)cc1,inactive,–
COCCOCCC[Si](C)(O[Si](C)(C)C)O[Si](C)(C)C,–,33.4 µM (active)
O=C(O)CCC(F)(F)C(F)(F)C(F)(F)F,inactive,–

# Source: PubChem BioAssay (EPA / NIEHS)
